The values that follow come from PubChem BioAssay (NCI).

The panel holds about 83,000 compounds, 20% with a hit somewhere; the sample as a whole holds those more often.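 Interpretation: 100, growth as untreated; towards 0, rising growth inhibition; 0, no net growth; 0 to -100, cell death. Compounds scoring below 10 were considered active.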 Values without a mark were called inactive. The source made the active and inactive calls.

Some test systems named below: NCI-H23 lung; NCI-H226 lung; NCI-H322M lung; HOP-62 NSCLC; NCI-H460 lung; HOP-92 NSCLC; NCI-H522 lung; A549/ATCC NSCLC; 786-0 renal; COLO 205 colon.
Holding throughout (test): NCI-60 one-dose screen, 48 h (100 = growth as untreated, 0 = no growth, -100 = all killed)
Details in all cases: 10 µM unless noted

For `CCn1cc(C(=O)O)c(=O)c2cc(F)c(N3CCN(S(=O)(=O)c4cccc5ccccc45)CC3)cc21`, the growth was 0.0593% (active) with NCI-H23 lung; 21.9% in the assay on NCI-H226 lung; -14.5% (active) in the assay on NCI-H322M lung; 15.1% in the assay on HOP-62 NSCLC; 8.04% (active) with NCI-H460 lung; -8.49% (active) in the assay with HOP-92 NSCLC. Further, the growth was -33.9% (active) in the assay with NCI-H522 lung, 3.78% (active) with A549/ATCC NSCLC, 24.3% in the assay with 786-0 renal and -87.6% (active) in the assay with COLO 205 colon.
Take `COc1ccc(-n2cnc3c(sc4ncc(Cl)cc43)c2=O)cc1`: the growth in the assay on NCI-H23 lung is 93.4%; with NCI-H226 lung, 97.8%; with NCI-H322M lung, 45.7%; in the assay on HOP-62 NSCLC, 96.9%; in the assay on NCI-H460 lung, 49.1%; in the assay with HOP-92 NSCLC, 42.9%. For the same compound, the growth was 93.3% in the assay on NCI-H522 lung, 67% in the assay with A549/ATCC NSCLC, 76.8% with 786-0 renal and 113% in the assay with COLO 205 colon.
With `Cc1ccc2c(c1)ncn2-c1ncnc2c1CC(C)c1ccccc1N2C` (stereo not given), the growth was 24% with NCI-H23 lung; 54.2% in the assay on NCI-H226 lung; 61.3% in the assay on NCI-H322M lung; 33.9% with HOP-62 NSCLC; 3.26% (active) with NCI-H460 lung; 24% in the assay on HOP-92 NSCLC. In addition, the growth in the assay with NCI-H522 lung was -22.8% (active); in the assay on A549/ATCC NSCLC it was 23.5%; in the assay with 786-0 renal, 24.9%; in the assay on COLO 205 colon it was -33.4% (active).
Take `CCN1C(=O)N(CC)C2C1NN=c1s/c(=C\c3cccc(F)c3)c(=O)n12` (stereo not given): the growth is 33.9% in the assay on NCI-H23 lung; 105% in the assay on NCI-H226 lung; 49.6% with NCI-H322M lung; 42.2% with HOP-62 NSCLC; 1.33% (active) with NCI-H460 lung; 29.6% in the assay on HOP-92 NSCLC. For the same compound, the growth in the assay on NCI-H522 lung was -0.955% (active); in the assay with A549/ATCC NSCLC it was 27%; with 786-0 renal, 12.2%; in the assay on COLO 205 colon, -5.47% (active).
In the case of `CC(=O)Nc1ccc(S(=O)(=O)N2C(=O)CCC2C(=O)Nc2ccc(Br)cc2)cc1` (stereo not given), the growth is 21.9% with NCI-H23 lung; 50.2% in the assay with NCI-H226 lung; 31.8% in the assay with NCI-H322M lung; 45.6% in the assay with HOP-62 NSCLC; 21.2% with NCI-H460 lung; 11.8% with HOP-92 NSCLC. For the same compound, the growth in the assay on NCI-H522 lung is -7.58% (active); in the assay on A549/ATCC NSCLC it was 22.3%; in the assay with 786-0 renal, 57.8%; in the assay on COLO 205 colon, 6.33% (active).
Turning to `Cc1ccc2c(c1)C(C)Cc1c(ncnc1-n1cnc3ccccc31)N2C` (stereo not given), the growth was 28.9% in the assay with NCI-H23 lung; 72.4% with NCI-H226 lung; 43% in the assay with NCI-H322M lung; 38.1% in the assay with HOP-62 NSCLC; 4.64% (active) in the assay on NCI-H460 lung; 62.6% with HOP-92 NSCLC. Further, the growth was -15.3% (active) in the assay on NCI-H522 lung, 31% with A549/ATCC NSCLC, 30.9% in the assay with 786-0 renal and -11.5% (active) in the assay on COLO 205 colon.
Take `Cn1cc(C=O)c2ccccc21`: the growth in the assay with NCI-H23 lung is 96.4%; with NCI-H226 lung, 95.2%; with NCI-H322M lung, 97.8%; in the assay with HOP-62 NSCLC, 95.9%; in the assay with NCI-H460 lung it was 104%; in the assay with HOP-92 NSCLC it was 87.6%. The growth in the assay on NCI-H522 lung was 98.3%; with A549/ATCC NSCLC, 104%; in the assay on 786-0 renal, 99.2%; with COLO 205 colon it was 104%.
Turning to `COc1ccc(C(=O)N2CCN(C(=O)c3cc(OC)c(OC)c(OC)c3)CC2)cc1OCCCCOc1cc2c(cc1OC)C(=O)N1CCC[C@H]1C=N2`, the growth in the assay with NCI-H23 lung was 82.2%; in the assay with NCI-H226 lung, 105%; with NCI-H322M lung, 141%; with HOP-62 NSCLC it was 105%; with NCI-H460 lung, 121%; in the assay on HOP-92 NSCLC, 70.9%. Besides, the growth in the assay with NCI-H522 lung was 102%; in the assay with A549/ATCC NSCLC, 76.8%; in the assay on 786-0 renal it was 108%; in the assay with COLO 205 colon, 107%.
As for `CC(Cc1nnc(SCC(=O)Nc2ccc(I)cc2)n1N)c1ccccc1` (stereo not given), the growth is 99.8% in the assay on NCI-H23 lung; 87.2% in the assay on NCI-H226 lung; 95.7% with NCI-H322M lung; 71% in the assay with HOP-62 NSCLC; 96.1% in the assay on NCI-H460 lung; 76.7% in the assay with HOP-92 NSCLC. For the same compound, the growth was 82.8% in the assay with NCI-H522 lung, 100% in the assay with A549/ATCC NSCLC, 72% in the assay on 786-0 renal and 93.9% with COLO 205 colon.
As for `Cc1ccc(Cn2c(-c3nonc3N)nc3ccccc32)cc1`, the growth in the assay with NCI-H23 lung is 83.3%; in the assay with NCI-H226 lung it was 82.7%; in the assay on NCI-H322M lung, 86%; with HOP-62 NSCLC, 76.5%; with NCI-H460 lung, 71.4%; in the assay with HOP-92 NSCLC, 77.6%. In addition, the growth in the assay with NCI-H522 lung was 66.4%; with A549/ATCC NSCLC it was 57.3%; with 786-0 renal it was 92.3%; with COLO 205 colon, 80%.
For the compound `COc1ccc(C2=CC(c3ccc(Oc4ccnc5cc(Cl)ccc45)c(OC)c3)c3c(nc(OC)[nH]c3=O)N2)cc1` (stereo not given), the growth is 83.4% in the assay on NCI-H23 lung; 88.9% with NCI-H226 lung; 72.9% in the assay on NCI-H322M lung; 81.8% in the assay on HOP-62 NSCLC; 63.5% in the assay with NCI-H460 lung; 49.3% in the assay on HOP-92 NSCLC. Also, the growth in the assay with NCI-H522 lung is 75.7%; with A549/ATCC NSCLC, 65.5%; with 786-0 renal, 80.3%; with COLO 205 colon it was 102%.
For the compound `COc1ccc(/C=C/c2cc(N3CCOCC3)c3cc(F)c(F)cc3n2)cc1OC`, the growth in the assay on NCI-H23 lung was 42.3%; in the assay with NCI-H226 lung it was 34.8%; in the assay on NCI-H322M lung it was 30%; with HOP-62 NSCLC, 63.9%; in the assay with NCI-H460 lung, 25.2%; with HOP-92 NSCLC, 49.7%. Besides, the growth in the assay with NCI-H522 lung was 7.5% (active); with A549/ATCC NSCLC, 44.6%; in the assay on 786-0 renal, 40.8%; in the assay on COLO 205 colon, 11.8%.
